106 compounds from ChEMBL document CHEMBL4513216, “Probing the Open Global Health Chemical Diversity Library for Multistage-Active Starting Points for Next-Generation Antimalarials” (ACS Infect Dis, 2020) can be followed below.

Among all 69,000 compounds or so, about 8,600 (12%) showed an effect of 50% or more. This is one part of a sample in which strong results are shown more often than they occur.

The test deals with Plasmodium berghei. As to the kind of experiment: Screen against P. berghei liver stage (PbLuc), transformed with Luciferase, at 10uM. It is filed as functional, HepG2. The note with it: tested at 10 uM.
Consider `Cc1cc(S(=O)(=O)N2CCCc3ccc(F)cc32)sc1C(=O)O`, for which the INHIBITION is listed as 26.8%.
Next, `Cc1csc(NC(=O)C2CSCCC(=O)N2)n1` (stereo unspecified): 24.5%; `CCOCCNC(=O)c1ccn(S(=O)(=O)c2ccc(C)cc2)c1`: 13.5%.
Next, `COCCOCC(=O)Nc1ccc(C)cc1F`: -29.2%.
The same measure for `CCOc1ncccc1NC(=O)N1CCCCCC1`: 22.3%; for `CC(=O)NC1CCCN(C(=O)NCc2cc[nH]n2)C1` (stereo unspecified): 31.9%; for `CCC(CNC(=O)c1ccc(C(N)=O)cc1)Oc1cccc(F)c1` (stereo unspecified): 33.2%.
Turning to `COC(=O)c1cccc(C(=O)N2CCN(c3ccccc3F)CC2)n1`, the INHIBITION worked out at 30%.
`CCN(C(=O)c1ccc2nnc(C3CCN(CCOC)C3)n2c1)C(C)C` (stereo unspecified): the INHIBITION is given as 34%.
On to `COc1cccc(-c2noc(C3CCN(Cc4ccc(C)cc4)C3)n2)c1` (stereo unspecified), for which the INHIBITION was determined as 66.4%.
In the case of `CN(Cc1ccccc1O)CC1CCCN(CCc2ccc(Cl)cc2)C1` (stereo unspecified), the INHIBITION amounted to 5.36%.
Next, `COCCN(Cc1ccc(F)cc1Cl)C(=O)c1cc(C)n[nH]1`: 32.5%.
As to `Cc1cn2c(n1)CCC(NC(=O)c1ccc(S(C)(=O)=O)o1)C2` (stereo unspecified), the INHIBITION came out at 42.3%.
As for `COc1cc(NC(=O)c2ccc(C)c(F)c2)c(C(=O)N(C)C)cc1OC`, the INHIBITION was determined as 14%.
In the case of `Cc1cccn2c(CC(=O)N3CCC(CCn4cccn4)CC3)cnc12`, the INHIBITION amounted to 71.3%.
The same measure for `CNc1cc(-c2cc(OC)c(OC)c(OC)c2)ncn1`: 27.8%.
The same measure for `CCOCCSc1nnc(-c2cn(CC)nc2OCC)n1C`: 1.95%; for `Cc1nc(C)c(C)c(N2CCC3(CCOC3)C2)n1` (stereo unspecified): -129%; for `Cc1ccc2ncnc(N3CCOCC3c3c(C)nn(C)c3C)c2c1` (stereo unspecified): 30%.
As for `Cc1cccc(NC(=O)Cn2ncc(SCC(N)=O)c(Cl)c2=O)c1C`, the INHIBITION came out at 50.5%.
With `CCc1ncnc2c1CCN(CCOC)CC2`, the INHIBITION is on record as 32.5%.
With `CCn1c(C2CCN(C(=O)c3cc(Cl)no3)CC2)nn(C)c1=O`, the INHIBITION turned out to be -34.7%.
Next, `O=C(c1cc(=O)n(-c2ccccc2)[nH]1)N1CCOC(C(F)(F)F)C1` (stereo unspecified): 63.6%; `CNC(=O)c1csc(-c2cccnc2)n1`: -17.2%.
In the case of `CCCc1ccc(N2CCN(Cc3nc4ccccc4n3C)CC2)cc1`, the INHIBITION is 25.8%.
Take `CC(=O)c1c(C)nn(S(=O)(=O)c2ccc(F)cc2)c1C`: the INHIBITION was 53.8%.
Next, `O=S(=O)(C1CC1)N1CCOC2(CCCN(c3cccc(F)c3)C2)C1` (stereo unspecified): -57.1%; `Cc1ccsc1CN(C)c1cc(N2CCCC2CO)ncn1` (stereo unspecified): 18.6%; `COCC1CN(Cc2ccc(C)o2)Cc2cn(C)nc21` (stereo unspecified): 29.7%.
The same measure for `CSCc1ccc(N2CCC(C(O)CC(C)C)CC2)nc1` (stereo unspecified): 67.4%.
Regarding `Cc1ccc(C(=O)NCCCN(C)S(C)(=O)=O)cc1-n1cccc1`, the INHIBITION is 12.9%.
The same measure for `Cc1cnc2c(S(=O)(=O)NCC3CCOC3)cccc2c1` (stereo unspecified): 3.15%.
Regarding `Cc1nn(C)c2c(NCCCn3cccn3)nc(C3CC3)nc12`, the INHIBITION worked out at 42.4%.
Take `CC(NC(=O)c1ccc(C#N)cn1)C1(N2CCOCC2)CCCC1` (stereo unspecified): the INHIBITION came to 37.1%.
The same measure for `CC(C)(C#N)C(=O)N1CCCC(c2cc(C(F)(F)F)[nH]n2)C1` (stereo unspecified): 55.5%; for `Cc1noc(C)c1CN(Cc1cccnc1)C1CN2CCC1CC2` (stereo unspecified): 10.3%; for `Cc1oc(-c2ccco2)nc1CN1CCc2cncnc2C1`: 45.4%.
Next, `CCOc1ccc2oc(-c3cn(C)nc3C)c(O)c(=O)c2c1`: 25.9%; `CC(C)C1=NOC2(CCN(Cc3c[nH]c4ccccc34)CC2)C1`: 75.6%.
Next, `Cc1nc2ccccc2nc1CN1CCOC(Cn2cccn2)C1` (stereo unspecified): 26.5%.
In the case of `CO[C@H]1CN(Cc2c(C)ccc3ncccc23)CC[C@H]1N`, the INHIBITION amounted to -69.3%.
Next, `Cc1ccc(-c2cc(C(=O)NC(C)C(=O)N3CCCCC3)on2)cc1` (stereo unspecified): -40.3%.
On to `CCOc1c(Br)cc(CNC(C)c2nnc3n2CCC3)cc1OC` (stereo unspecified), for which the INHIBITION came out at 50.8%.
For `Fc1ccc(OCC2CCCO2)c(NCc2noc(C3CC3)n2)c1` (stereo unspecified), the INHIBITION was 35.5%.
Take `Cc1cccc(=O)n1CCC(=O)N(C)Cc1cccc2ncccc12`: the INHIBITION is 33.1%.
As for `CN(Cc1cn2c(n1)CN(Cc1nccs1)CC2)Cc1ccco1`, the INHIBITION stood at 43.9%.
The same measure for `Cc1ccc2c(c1)c(CNC(=O)C1CC(=O)N(C3CC3)C1)nn2C` (stereo unspecified): -6.34%; for `CN(C)Cc1n[nH]c2c1CCN(Cc1cccs1)C2`: 34.6%.
The same measure for `Cc1nc2sccn2c1C(=O)N1CCc2c(nc(N(C)C)[nH]c2=O)C1`: 51.8%; for `CC1(C)CC(=O)c2cnc3nc(N4CCOCC4)nc(O)c3c2C1`: -42.5%; for `COCc1cc(N2CCOC(c3ccc(Cl)c(Cl)c3)C2)ncn1` (stereo unspecified): 63.1%.
The same measure for `CN(CC(=O)NCc1ccco1)Cc1nc2c(s1)CCCC2`: 40.8%.
With `CCOCC1CN(Cc2ccoc2)Cc2nn(C)cc21` (stereo unspecified), the INHIBITION is given as 16.8%.
Next, `Cc1cnc(CNC(=O)[C@@]23CCO[C@@H]2CCN(c2ncccn2)C3)cn1`: 9.51%; `CCC1=N[C@@]2(CC[C@@H]3CN(Cc4ccccc4C)C[C@@H]32)C(=O)N1`: 37.8%; `CCNC(=O)N(C)C1CCN(Cc2ncc(C)c(OC)c2C)CC1`: 82.6%.
For the compound `Cc1cnc(-c2nc(C3CCN(C(=O)Cc4ccsc4)CC3)no2)cn1`, the INHIBITION is listed as 2.71%.
Next, `O=C(NCc1ccc2[nH]c(=O)[nH]c2c1)c1ccc(CN2CCCC2)o1`: 56.2%; `CC1COCCN1Cc1noc(C(C)(C)C)n1` (stereo unspecified): 38.7%; `CC(C)Nc1nc(O)cc(C2CC(=O)N(C3CCCCC3)C2)n1` (stereo unspecified): -23.245%.
The same measure for `c1cnn(C2CN(Cc3nc(-c4ccsc4)no3)C2)c1`: 17%; for `CCN(Cc1ccoc1)C(=O)NC1CCN(CC2CCCC2)CC1`: 48.5%; for `CN(c1ccc(C(=O)NCCN2CCOCC2)c(Cl)c1)S(C)(=O)=O`: 38.5%.
Turning to `Cn1ncc2c1C(COCC1CC1)CN(Cc1ccoc1)C2` (stereo unspecified), the INHIBITION is on record as 35.8%.
Regarding `CCn1ncc2c1C(COCC1CC1)N(Cc1c(C)noc1C)CC2` (stereo unspecified), the INHIBITION is given as 47.5%.
Next, `Nc1ccnn1C1CCN(Cc2ccccc2)C1` (stereo unspecified): 43.1%.
Next, `Cc1nc(CN2CCC3(CCCN(Cc4cccnc4)C3)C2=O)cs1` (stereo unspecified): 36.2%; `CN(C)S(=O)(=O)N1CCCC(c2cccc(Cc3ccccc3F)n2)C1` (stereo unspecified): 15.9%.
With `C1Cc2nc(CCNc3nc(C4CC4)nc4c3CCNCC4)sc2C1`, the INHIBITION stood at 64.8%.
The same measure for `Cn1cc(C(=O)N2CCCC2c2noc(C3CC3)n2)c2ccccc21` (stereo unspecified): 19.2%; for `COc1cc(C)ccc1OCc1nc(C(=O)N2CCC(C)CC2)co1`: 5.33%.
On to `O=C(NC1CCC1)C1=NOC2(CCN(Cc3ccco3)C2)C1` (stereo unspecified), for which the INHIBITION came out at 64.9%.
The same measure for `COc1ccc(CN2CCC3(CC(=O)N(c4cccc(F)c4)C3)C2)cc1` (stereo unspecified): 21.1%.
The same measure for `Cc1nn(C)c2nc(N(CCN(C)C)C3CCCC3)sc12`: 53%; for `Cc1ccc(CN(Cc2ccccn2)C(=O)CCC2CCCN(C)C2)s1` (stereo unspecified): 49%.
As for `CN(C)CCCN(CCC#N)C(=O)Nc1ccc2[nH]ccc2c1`, the INHIBITION amounted to 35.9%.
The same measure for `CC(C)CCN(C(=O)c1nc(S(C)(=O)=O)n2ccccc12)C1CC1`: 17.165%.
The same measure for `CC(CO)CN(Cc1ccccc1)C(=O)c1csc(CN(C)C)n1` (stereo unspecified): 13.7%; for `Cn1cc(CN2CC[C@H]3C[C@@H](c4nc(C5CC5)cs4)O[C@@H]3C2)cn1`: 47%; for `CCN1CCc2[nH]cnc2C12CCN(C(=O)CCCn1cncn1)CC2`: 36.3%.
Next, `CCC(NC(=O)c1cc(CC(C)C)nn1C)c1cccc(C)n1` (stereo unspecified): 86.7%.
As for `Cc1ccc(CN2C[C@@H]3CN(c4ncccn4)C[C@@H]3C2)cc1`, the INHIBITION was found to be 40.8%.
The same measure for `O=C(c1cccnc1)N1CCc2ncnc(C3CCOC3)c2CC1` (stereo unspecified): 25.6%; for `CN(C)c1cccc(C(=O)Nc2ccn(CCc3ccncc3)n2)c1`: 40.7%; for `CN(C(=O)c1ccccc1F)[C@@H]1CC[C@@H](O)[C@@H]1O`: 34.1%.
The same measure for `c1ccc(N2CCCC3(CCN(Cc4ccsc4)C3)C2)nc1` (stereo unspecified): 37.1%.
Next, `N[C@@H]1c2ccccc2C2(CCN(c3cccc(C(F)(F)F)n3)CC2)[C@H]1O`: 88%; `O=C(c1ccco1)N1CC[C@@H]2O[C@H](COCCN3CCCC3)CC[C@@H]21`: 24.1%.
Turning to `Cc1ccccc1-c1noc(CNc2ccc(F)cc2OCCO)n1`, the INHIBITION is 52.6%.
The same measure for `Cn1nc2c(c1NC(=O)c1ccc(Cl)s1)CCC2`: -57.9%; for `Cc1cccc(CN2C[C@@H]3OCCN(CC(=O)N(C)C)[C@@H]3C2)c1`: 39.4%.
The same measure for `CCN(CC)C(=O)CN1CCCC1c1nc(C)c2c(n1)N(C)C(=O)CC2` (stereo unspecified): -0.55%.
Regarding `c1ccc(OCc2nnc3n2CCN(CC2CC2)C3)nc1`, the INHIBITION was found to be 39.3%.
The same measure for `Cc1nc(=O)c(CC(=O)N2C[C@@H]3CC[C@H]2CN(C(=O)N(C)C)C3)c(C)[nH]1`: 0.547%; for `Cc1ccc(C(=O)N2CC(C(N)=O)O[C@H](C)C2)c(F)c1` (stereo partly specified): -110%; for `Cc1cnc(-c2cccc(-c3ccn(CCCO)n3)c2)nc1N(C)C`: 26.8%.
For the compound `COCCC(=O)N1CCC2(CCCN2Cc2ccccc2)C1` (stereo unspecified), the INHIBITION is -22.5%.
Consider `Cc1n[nH]c(C)c1Sc1ccccc1NC(=O)N1CCOCC(O)C1` (stereo unspecified), for which the INHIBITION was found to be 25.4%.
For `O=C1CN(c2ccc(CNC(=O)Nc3nccs3)cc2)CCN1`, the INHIBITION was found to be 13.8%.
Take `Cc1cc(CN2CCC(CNS(=O)(=O)c3ccc(Br)s3)CC2)c(C)o1`: the INHIBITION amounted to 79%.
Next, `COCCc1noc(-c2cc(Cl)c3c(c2)OCCCO3)n1`: -119%; `Cc1ccc2c(c1)C(NC(=O)N(C)C)CC21CCN(CC2CC2)CC1` (stereo unspecified): 22.4%; `Cc1ccccc1CNc1ccc(S(N)(=O)=O)c(C(F)(F)F)c1`: 93.4%.
Next, `CCS(=O)(=O)c1ccc2oc([C@H]3CCN(Cc4cccnc4)C3)nc2c1`: 19.8%.
`c1cc(OCc2ccc3c(c2)OCCO3)ccc1CNC1CC1`: the INHIBITION is given as 25.3%.
The same measure for `CC(C)CCN1CCN(C(=O)c2ccc(=O)[nH]n2)CC1`: 47%.
